Assay outcomes: PubChem, several laboratories
Sampled rows, rich in hits. Any-hit rate of the full collection: about 4.2%.
hcDAF-12 act: H. contortus DAF-12 nuclear receptor activators, primary screen, cell-based, luminescence, HEK293, lit1-tk-luc reporter; activation, % at 6.8 µM; HEK293 hcDAF-12 lit1-tk-luc reporter; 0% DMSO, 100% Δ7-dafachronic acid; 370,000 compounds, 1.4% hits;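 active = activation above the mean of all tested compounds plus 3 SD, cut at about 5.5% in these data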;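 note: 100% = response to 3 µM Δ7-dafachronic acid high control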
esBAF inh: Bmi1 luciferase reporter increase in mESCs, primary screen, esBAF inhibitor project, mouse ES cells, Bmi1 luciferase knock-in, single point. 350,000 compounds, 2% hits. reporter increase, % at 12.5 µM. 24 h; 100% = twice the neutral-well signal. AID 602393, 2012; in the data active = activation above about 40%; inconclusive = no clear call, values can overlap the other calls;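 note: 0% = median of the plate's neutral control wells and 100% = double that signal; a rise in the Bmi1 reporter signal indicates esBAF inhibition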
Wnt bcat act: Wnt/beta-catenin pathway activators, primary screen, cell-based, plate reader, single point | Wnt/beta-catenin reporter cell assay, activator | activation, % at 9.35 µM | 300,000 compounds, 1.2% hits; in the data active = activation above about 30%, passing the limit was not always enough; inconclusive = no clear call, values can overlap the other calls;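 note: 0% = neutral control wells and 100% = positive control wells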
DAX1 StAR inh: DAX1 (NR0B1) inhibitors on StAR promoter, primary screen, cell-based, luminescence, SF-1 (NR5A1), full-length DAX-1 | inhibition, % at 6.8 µM | 370,000 compounds, 1.1% hits | HEK293T StAR-luciferase reporter, SF-1/DAX-1 repression relief;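 active = inhibition above the mean over all tested compounds plus 3 SD, cut at about 3.6% in these data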;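 note: 0% = DAX-1 cells with DMSO and 100% = cells lacking DAX-1 with DMSO; higher inhibition means more luminescence from relief of DAX-1 repression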
ssDAF12 agonist: S. stercoralis DAF-12 nuclear receptor activators, primary screen, cell-based, luminescence, HEK293, GRIP1 co-expression, lit1-tk-luc | Nuclear hormone receptor DAF-12 (Strongyloides stercoralis) | activation, % at 6.8 µM | 370,000 compounds, 1% hits | HEK293 ssDAF-12/GRIP1 lit1-tk-luc reporter; % of 3 µM dafachronic acid response;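 active = activation above the mean over all tested compounds plus 3 SD, cut at about 0.9% in these data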;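 note: 0% = DMSO-only wells and 100% = 3 µM delta7-dafachronic acid wells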
hgDAF12 agonist: H. glycines DAF-12 receptor agonists, primary screen, cell-based, luminescence, HEK293, GAL4 fusion, UAS-luciferase; HEK293 GAL4-hgDAF12 UAS-luciferase reporter, agonist luminescence; normalized to butyrate control; activation, % at 6.8 µM; 370,000 compounds, 1.8% hits;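 active = activation above a cutoff set at the mean of all screened compounds plus 3 SD, cut at about 10% in these data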;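 note: 0% = DMSO wells and 100% = sodium butyrate wells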
DAX1 conf: DAX1 (NR0B1) inhibitors relieving SF-1 repression, confirmation, cell-based, luminescence, HEK293T, full-length DAX-1, SF-1 activated StAR promoter. shares compounds with DAX1 StAR inh. HEK293T StAR-promoter luciferase reporter, SF-1/DAX-1 repression. inhibition, % at 6.8 µM. 2,400 compounds, 87% hits;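 active = inhibition above the average of every tested compound plus 3 SD, cut at about 3.8% in these data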;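 note: 0% = DAX-1 cells with DMSO and 100% = no DAX-1 control cells with DMSO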
Target sequence (P51843 whole entry, looked up): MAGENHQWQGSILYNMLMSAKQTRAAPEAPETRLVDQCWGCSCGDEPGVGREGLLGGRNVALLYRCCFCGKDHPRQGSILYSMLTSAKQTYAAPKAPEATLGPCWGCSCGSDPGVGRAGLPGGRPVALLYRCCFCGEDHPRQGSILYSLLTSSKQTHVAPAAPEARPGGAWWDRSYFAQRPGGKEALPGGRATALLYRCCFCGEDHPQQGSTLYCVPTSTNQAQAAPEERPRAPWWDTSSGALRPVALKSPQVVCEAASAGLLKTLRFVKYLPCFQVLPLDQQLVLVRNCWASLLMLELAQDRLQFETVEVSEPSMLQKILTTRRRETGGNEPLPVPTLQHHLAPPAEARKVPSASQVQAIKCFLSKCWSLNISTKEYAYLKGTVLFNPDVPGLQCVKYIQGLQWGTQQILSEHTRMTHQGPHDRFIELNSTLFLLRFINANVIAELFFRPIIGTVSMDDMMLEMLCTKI
SF1 AF2mut Luc: StAR reporter signal changes without DAX1, counter-screen for DAX1 inhibitor project, cell-based, luminescence, AF-2 mutant SF-1, transactivation; shares compounds with DAX1 StAR inh; HEK293 StAR-luciferase, SF-1 AF2 mutant; inhibition, % at 6.8 µM; 2,400 compounds, 78% hits; AID 652136, 2013;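 active = inhibition above the mean of all tested compounds plus 3 SD, cut at about 3% in these data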;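 note: 0% = DAX-1 transfected cells with DMSO and 100% = cells without DAX-1 with DMSO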
LXR ag: LXR agonists, Gal4 luciferase reporter, confirmation, counter-screen for hcDAF-12 agonist project, cell-based, luminescence, HEK293, H. contortus campaign. shares compounds with hcDAF-12 act. HEK293 Gal4-LXR tk-luc reporter, 24 h; normalized: DMSO 0%, positive control 100%. activation, % at 6.8 µM. 3,400 tested, under 10 active;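 active = mean percent activation of the reporter above a cutoff set as the average over tested compounds plus their standard deviation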
hcDAF12 conf: H. contortus DAF-12 receptor agonists, confirmation, cell-based, luminescence, HEK293, lit1-tk-luc, triplicate; 3,400 compounds, 61% hits; shares compounds with hcDAF-12 act; activation, % at 6.8 µM; HEK293 hcDAF-12 lit1-tk-luc reporter; % of Δ7-dafachronic acid response;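 active = mean activation across triplicate tests above the threshold derived from the earlier primary screen, cut at about 5.5% in these data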;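 note: 0% = DMSO only wells and 100% = 3 µM Δ7-dafachronic acid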
hgDAF12 conf: H. glycines DAF-12 receptor agonists, confirmation, cell-based, luminescence, HEK293, GAL4-LBD fusion; shares compounds with hgDAF12 agonist; HEK293 GAL4-hgDAF12 luciferase reporter, agonist mode; percent of butyrate response; activation, % at 6.8 µM; 3,300 compounds, 80% hits; AID 743050, 2013;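 active = mean activation over triplicate wells above the hit cutoff derived from the earlier primary screen, cut at about 11% in these data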;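 note: 0% = DMSO low control and 100% = 2 mM sodium butyrate high control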
LXR ag 2: LXR agonists, Gal4 luciferase reporter, confirmation, counter-screen for hgDAF-12 agonist project, cell-based, luminescence, HEK293, H. glycines campaign. shares compounds with hgDAF12 agonist. 24 h. activation, % at 6.8 µM. 3,300 tested, under 10 active;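 active = mean activation of the triplicate above a set limit carried over from the primary screen, none filed active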
The depositor's hits bear a star; ? = inconclusive; / = no result shown.

SMILES	hcDAF-12 act	esBAF inh	Wnt bcat act	DAX1 StAR inh	ssDAF12 agonist	hgDAF12 agonist	DAX1 conf	SF1 AF2mut Luc	hgDAF12 conf	LXR ag 2	others
COc1ccccc1C/C(N)=N/OC(=O)c1cccs1	1	/	2	0	0	3	/	/	/	/
O=C(Nc1ccc(N2CCCC2)c(Cl)c1)c1ccccc1F	3	?	5	5.1*	0	22*	14*	4.8*	16*	1
CCC(=O)N1C[C@H](C)[C@H](OC)CN(C)C(=O)c2ccc(NC(=O)c3ccc(F)cc3)cc2OC[C@@H]1C	/	4	/	/	/	/	/	/	/	/
Cc1ccc(NC(=O)N2CCc3ccccc3C2)cc1C	4	61*	?	6.6*	-1	14*	8.6*	5.5*	13*	0
CC(C)Nc1ncnc2c1cnn2-c1ccccc1	4	12	53*	5.4*	0	17*	7.2*	4.2*	12*	1
N#C[C@H]1[C@@H](c2ccc(-c3ccccc3F)cc2)[C@H](CO)N1C(=O)Cc1ccccc1	/	1	/	/	/	/	/	/	/	/
CCS(=O)(=O)Nc1ccc2c(c1)C(=O)N(C)C[C@H](OC)[C@@H](C)CN(C(=O)C1CCC1)[C@H](C)CO2	/	5	/	/	/	/	/	/	/	/
CC1Oc2ccccc2C=C1/C=N/Nc1ccc(C(=O)O)cc1 (configuration not stated)	6.9*	/	-5	6.3*	0.9*	15*	19*	9.3*	14*	1	LXR ag=2;hcDAF12 conf=15*
O=C(NC(=S)Nc1ccc2c(c1)OCCO2)c1ccccc1	4	2	/	4.7*	0	14*	16*	8.7*	21*	1
CC(/C=N/NC(=O)c1ccco1)=C\c1ccccc1	6	-2	-2	6.0*	0	18*	18*	9.0*	14*	1
Cc1ccc(-c2nc(Nc3ccccc3)n[nH]2)cc1	12*	/	45*	6.2*	1.4*	14*	23*	11*	22*	1	LXR ag=2;hcDAF12 conf=13*
C=CCn1c(=O)c(C(=O)Nc2ccccc2S(N)(=O)=O)c(O)c2ccccc21	12*	65*	7	5.8*	1.1*	15*	10*	4.0*	11*	0	LXR ag=1;hcDAF12 conf=5
C[C@@H]1CN([C@@H](C)CO)C(=O)Cc2cc(NC(=O)Cc3cn(C)c4ccccc34)ccc2O[C@H]1CN(C)Cc1ccccc1	/	-3	/	/	/	/	/	/	/	/
COc1ccc2cc(-c3cc(C(=O)OCC(=O)Nc4c(C)n(C)n(-c5ccccc5)c4=O)c4ccccc4n3)ccc2c1	2	-46	/	4.8*	0	15*	11*	6.4*	12*	1
CC(=O)Nc1nc(C2COc3ccccc3O2)cs1 (configuration not stated)	6.7*	4	/	5.8*	0	14*	11*	5.1*	15*	1	LXR ag=1;hcDAF12 conf=6.1*
Cc1cccnc1NC(=O)Cn1nc(-c2ccccc2)oc1=S	4	/	/	4.9*	1.0*	19*	12*	7.5*	17*	1
Cc1nc2sc(-c3ccccc3)cc2c(=O)[nH]1	7.4*	-57	8	6.1*	1	21*	12*	6.7*	12*	1	LXR ag=1;hcDAF12 conf=5.8*
COc1ccc(S(=O)(=O)Nc2ccc3c(c2)C(=O)N([C@H](C)CO)C[C@@H](C)[C@H](CN(C)Cc2ccncc2)O3)cc1	/	2	/	/	/	/	/	/	/	/
CCCC#Cc1ccc2c(c1)O[C@@H](CN(C)Cc1ccc3c(c1)OCO3)[C@@H](C)CN([C@@H](C)CO)S2(=O)=O	/	-7	/	/	/	/	/	/	/	/
O=C(/C=C/c1ccc(Cl)cc1)Nc1nccs1	8.6*	/	15	11*	1	24*	18*	10*	20*	1	LXR ag=2;hcDAF12 conf=7.7*
CC(=O)N(C)C[C@@H]1Oc2ncc(-c3ccc(C(=O)N(C)C)cc3)cc2C(=O)N([C@@H](C)CO)C[C@H]1C	/	-3	/	/	/	/	/	/	/	/
CCOc1ccc(Oc2cc(NC(=O)c3ccco3)cc([N+](=O)[O-])c2)cc1	-2	/	/	-2	-2	1	/	/	/	/
Brc1ccc(OCc2cn3ccccc3n2)cc1	4	/	17	6.5*	0	20*	9.2*	4.6*	16*	1
CCOC(=O)c1nn(-c2ccccc2)cc1O	1	37	15	1	-1	0	/	/	/	/
COC(=O)c1cc(-c2cccs2)[nH]n1	-1	/	-2	0	-1	2	/	/	/	/
Cc1c(NC(=S)NC(=O)c2sc3ccccc3c2Cl)cccc1C(=O)O	3	/	12	5.9*	0	18*	9.6*	6.8*	16*	1
O=C(Cc1ccccn1)NCC[C@@H]1CC[C@@H](NC(=O)c2ccccc2F)[C@@H](CO)O1	/	0	/	/	/	/	/	/	/	/
